{
  "source": "PubChem BioAssay (EPA / NIEHS)",
  "key": {"[1]": {"target": "Muscarinic acetylcholine receptor M1 (Homo sapiens) (UniProt P11229)", "sequence (P11229 whole entry, looked up)": "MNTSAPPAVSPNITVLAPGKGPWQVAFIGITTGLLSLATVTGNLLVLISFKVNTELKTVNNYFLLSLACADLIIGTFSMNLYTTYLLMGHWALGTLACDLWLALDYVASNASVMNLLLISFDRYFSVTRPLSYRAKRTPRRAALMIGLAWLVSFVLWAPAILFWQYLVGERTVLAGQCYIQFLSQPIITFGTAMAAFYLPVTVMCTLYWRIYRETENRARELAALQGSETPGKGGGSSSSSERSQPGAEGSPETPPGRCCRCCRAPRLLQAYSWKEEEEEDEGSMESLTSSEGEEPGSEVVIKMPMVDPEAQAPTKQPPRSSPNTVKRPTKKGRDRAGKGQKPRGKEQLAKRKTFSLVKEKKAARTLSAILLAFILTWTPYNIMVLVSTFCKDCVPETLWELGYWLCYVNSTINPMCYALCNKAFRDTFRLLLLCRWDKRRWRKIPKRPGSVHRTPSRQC", "assay": "NVS_GPCR_hM1: NovaScreen (NVS) G Protein-Coupled Receptor Assay for human Muscarinic, M1 Receptor (AID 2283270)", "in_short": "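Actives from a duplicate 25 uM single-point screen were retested in concentration series. Binding measured as displacement of a radioligand from CHO-derived receptor preparation, 1 h incubation, filtration and scintillation counting, analysed as signal loss against DMSO.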"}, "[2]": {"target": "Muscarinic acetylcholine receptor M3 (Homo sapiens) (UniProt P20309)", "sequence (P20309 whole entry, looked up)": "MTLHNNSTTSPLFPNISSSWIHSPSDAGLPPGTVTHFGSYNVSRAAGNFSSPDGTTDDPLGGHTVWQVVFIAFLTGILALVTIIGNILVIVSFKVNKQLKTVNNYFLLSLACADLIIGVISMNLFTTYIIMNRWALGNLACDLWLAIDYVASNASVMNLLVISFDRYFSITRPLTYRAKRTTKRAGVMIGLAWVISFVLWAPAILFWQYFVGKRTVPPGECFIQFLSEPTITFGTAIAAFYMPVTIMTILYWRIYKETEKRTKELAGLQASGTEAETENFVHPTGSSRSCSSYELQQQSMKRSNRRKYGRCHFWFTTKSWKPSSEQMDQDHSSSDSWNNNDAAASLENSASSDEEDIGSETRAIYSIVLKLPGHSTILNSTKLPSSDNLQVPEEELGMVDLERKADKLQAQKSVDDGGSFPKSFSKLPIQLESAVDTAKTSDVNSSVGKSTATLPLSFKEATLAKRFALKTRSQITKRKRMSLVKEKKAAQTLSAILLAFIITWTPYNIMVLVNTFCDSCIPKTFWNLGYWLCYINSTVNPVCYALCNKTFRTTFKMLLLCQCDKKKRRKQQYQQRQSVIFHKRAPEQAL", "assay": "NVS_GPCR_hM3: NovaScreen (NVS) G Protein-Coupled Receptor Assay for human Muscarinic, M3 Receptor (AID 2283272)", "in_short": "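Radioligand displacement binding on human M3 receptor in CHO-derived membranes, 1 h incubation, filter-based scintillation counting. Primary screen in duplicate at 25 uM; actives followed up in concentration series; loss of signal versus DMSO.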"}, "[3]": {"target": "Muscarinic acetylcholine receptor M2 (Homo sapiens) (UniProt P08172)", "sequence (P08172 whole entry, looked up)": "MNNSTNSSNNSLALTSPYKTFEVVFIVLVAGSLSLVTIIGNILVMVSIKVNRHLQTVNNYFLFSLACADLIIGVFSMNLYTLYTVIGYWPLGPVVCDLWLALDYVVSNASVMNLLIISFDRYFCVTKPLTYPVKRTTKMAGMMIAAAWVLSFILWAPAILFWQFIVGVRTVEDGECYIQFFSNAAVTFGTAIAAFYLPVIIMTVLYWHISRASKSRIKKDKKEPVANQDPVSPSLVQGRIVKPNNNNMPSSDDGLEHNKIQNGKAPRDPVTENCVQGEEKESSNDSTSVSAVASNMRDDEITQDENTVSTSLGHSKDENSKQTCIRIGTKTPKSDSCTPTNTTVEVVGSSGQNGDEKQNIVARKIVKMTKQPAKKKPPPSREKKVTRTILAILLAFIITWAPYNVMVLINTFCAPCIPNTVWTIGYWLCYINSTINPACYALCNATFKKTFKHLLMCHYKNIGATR", "assay": "NVS_GPCR_hM2: NovaScreen (NVS) G Protein-Coupled Receptor Assay for human Muscarinic, M2 Receptor (AID 2283273)", "in_short": "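Filter-based radiodetection read bound radioligand 1 h after dosing CHO-derived membrane protein. Single-concentration duplicates (25 uM) first, then concentration-response for actives; signal loss versus DMSO scored.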"}, "[4]": {"target": "human Muscarinic, M4 Receptor, CHRM4 (gene 1132) (UniProt P08173)", "sequence (P08173 whole entry, looked up)": "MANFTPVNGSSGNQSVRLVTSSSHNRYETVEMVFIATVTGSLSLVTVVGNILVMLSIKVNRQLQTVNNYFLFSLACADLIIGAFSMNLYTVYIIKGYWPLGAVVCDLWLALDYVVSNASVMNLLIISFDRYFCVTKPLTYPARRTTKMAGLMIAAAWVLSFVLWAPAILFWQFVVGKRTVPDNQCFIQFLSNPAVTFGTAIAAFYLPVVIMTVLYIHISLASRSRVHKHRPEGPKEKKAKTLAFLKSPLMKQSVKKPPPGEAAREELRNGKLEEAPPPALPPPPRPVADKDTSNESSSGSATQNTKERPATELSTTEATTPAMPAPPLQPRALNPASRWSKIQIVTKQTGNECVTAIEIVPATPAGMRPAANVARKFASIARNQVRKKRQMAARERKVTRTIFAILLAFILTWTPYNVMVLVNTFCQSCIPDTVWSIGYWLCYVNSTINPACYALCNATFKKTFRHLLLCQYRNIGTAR", "assay": "NVS_GPCR_hM4: NovaScreen (NVS) G Protein-Coupled Receptor Assay for human Muscarinic, M4 Receptor (AID 2283274)", "in_short": "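Filter-based scintillation counting of radioligand bound to CHO-expressed human M4 preparations after 1 h; loss of signal fitted versus DMSO. Initial duplicate testing at 25 uM, concentration-response follow-up for actives.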"}, "[5]": {"target": "Muscarinic acetylcholine receptor M5 (Homo sapiens) (UniProt P08912)", "sequence (P08912 whole entry, looked up)": "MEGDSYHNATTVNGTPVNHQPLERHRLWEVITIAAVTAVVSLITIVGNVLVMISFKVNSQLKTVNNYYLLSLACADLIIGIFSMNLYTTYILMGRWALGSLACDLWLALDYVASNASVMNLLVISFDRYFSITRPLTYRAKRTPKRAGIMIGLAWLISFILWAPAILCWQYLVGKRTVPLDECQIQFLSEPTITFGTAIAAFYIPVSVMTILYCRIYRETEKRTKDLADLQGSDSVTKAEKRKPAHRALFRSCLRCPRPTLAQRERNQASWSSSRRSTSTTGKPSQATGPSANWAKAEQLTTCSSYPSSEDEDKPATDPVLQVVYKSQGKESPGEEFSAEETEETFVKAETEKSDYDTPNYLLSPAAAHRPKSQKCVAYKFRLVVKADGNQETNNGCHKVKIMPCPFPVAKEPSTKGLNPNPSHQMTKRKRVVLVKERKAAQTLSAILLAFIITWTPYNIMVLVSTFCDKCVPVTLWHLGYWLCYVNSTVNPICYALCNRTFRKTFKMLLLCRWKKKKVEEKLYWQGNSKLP", "assay": "NVS_GPCR_hM5: NovaScreen (NVS) G Protein-Coupled Receptor Assay for human Muscarinic, M5 Receptor (AID 2283275)", "in_short": "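Chemicals passing a primary duplicate screen at 25 uM were run as singleton concentration series, maximum 50 uM. Displacement of a specific radioligand from CHO-extracted receptor was read by filter scintillation after 1 h, relative to DMSO.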"}, "[6]": {"target": "human Neurokinin, NK2 Receptor, TACR2 (gene 6865) (UniProt P21452)", "sequence (P21452 whole entry, looked up)": "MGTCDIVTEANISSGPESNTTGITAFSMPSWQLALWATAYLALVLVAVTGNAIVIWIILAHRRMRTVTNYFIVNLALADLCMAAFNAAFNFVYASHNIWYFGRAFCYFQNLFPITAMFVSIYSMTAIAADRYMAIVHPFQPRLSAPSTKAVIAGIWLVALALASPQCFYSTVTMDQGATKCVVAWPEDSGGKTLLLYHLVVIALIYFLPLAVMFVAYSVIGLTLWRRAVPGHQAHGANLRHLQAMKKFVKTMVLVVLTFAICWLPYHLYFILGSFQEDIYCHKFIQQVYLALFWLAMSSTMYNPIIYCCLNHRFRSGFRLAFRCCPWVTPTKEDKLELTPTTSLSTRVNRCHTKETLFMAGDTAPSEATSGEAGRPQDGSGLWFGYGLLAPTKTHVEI", "assay": "NVS_GPCR_hNK2: NovaScreen (NVS) G Protein-Coupled Receptor Assay for human Neurokinin, NK2 Receptor (AID 2283278)", "in_short": "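Radioligand binding on membranes from CHO cells expressing receptor, filter-based scintillation read 4 h after dosing. Initial duplicate screen at 25 uM, actives in concentration series; loss of signal versus DMSO.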"}, "[7]": {"target": "human Neuropeptide Receptor Y1 (NPY1), NPY1R (gene 4886) (UniProt P25929)", "sequence (P25929 whole entry, looked up)": "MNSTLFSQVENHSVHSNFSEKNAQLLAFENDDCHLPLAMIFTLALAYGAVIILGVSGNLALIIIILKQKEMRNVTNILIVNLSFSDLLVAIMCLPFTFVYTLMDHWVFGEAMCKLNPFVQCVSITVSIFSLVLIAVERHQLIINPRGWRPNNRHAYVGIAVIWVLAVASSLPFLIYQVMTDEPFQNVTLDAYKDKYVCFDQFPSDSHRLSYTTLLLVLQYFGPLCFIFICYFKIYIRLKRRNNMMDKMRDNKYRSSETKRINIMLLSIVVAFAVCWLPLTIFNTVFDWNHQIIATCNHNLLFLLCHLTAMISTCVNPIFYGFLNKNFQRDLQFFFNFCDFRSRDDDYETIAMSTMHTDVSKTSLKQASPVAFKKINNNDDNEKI", "assay": "NVS_GPCR_hNPY1: NovaScreen (NVS) G Protein-Coupled Receptor Assay for human Neuropeptide Receptor Y1 (NPY1) (AID 2283276)", "in_short": "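Displacement of specific radioligand from NPY1 receptor of SK-N-MC origin, read by filtration and scintillation after 1 h. Compounds first tested at 25 uM in duplicate, then actives in concentration series; signal loss relative to DMSO.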"}, "[8]": {"target": "human Neurotensin Receptor (NTS), NTSR1 (gene 4923) (UniProt P30989)", "sequence (P30989 whole entry, looked up)": "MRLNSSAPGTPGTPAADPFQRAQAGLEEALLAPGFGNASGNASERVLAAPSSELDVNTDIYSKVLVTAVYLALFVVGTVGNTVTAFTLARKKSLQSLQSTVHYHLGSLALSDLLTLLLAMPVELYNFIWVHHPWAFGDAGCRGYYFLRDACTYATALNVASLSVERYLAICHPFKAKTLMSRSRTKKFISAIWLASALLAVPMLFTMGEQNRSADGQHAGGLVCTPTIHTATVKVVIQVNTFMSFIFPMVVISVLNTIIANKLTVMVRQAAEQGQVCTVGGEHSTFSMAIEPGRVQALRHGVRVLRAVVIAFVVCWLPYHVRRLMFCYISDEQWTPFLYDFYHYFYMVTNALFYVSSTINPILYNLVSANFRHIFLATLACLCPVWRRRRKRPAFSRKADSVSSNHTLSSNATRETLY", "assay": "NVS_GPCR_hNTS: NovaScreen (NVS) G Protein-Coupled Receptor Assay for human Neurotensin Receptor (NTS) (AID 2283279)", "in_short": "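Compounds competed with a radiolabelled ligand for binding to CHO-derived human neurotensin receptor; bound signal counted after filtration, 1 h. Screened first at a single concentration of 25 uM in duplicate, then concentration series to 50 uM maximum for actives.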"}, "[9]": {"target": "human Leukotriene B4 Receptor 1 (LTB4-BLT1), LTB4R (gene 1241) (UniProt Q15722)", "sequence (Q15722 whole entry, looked up)": "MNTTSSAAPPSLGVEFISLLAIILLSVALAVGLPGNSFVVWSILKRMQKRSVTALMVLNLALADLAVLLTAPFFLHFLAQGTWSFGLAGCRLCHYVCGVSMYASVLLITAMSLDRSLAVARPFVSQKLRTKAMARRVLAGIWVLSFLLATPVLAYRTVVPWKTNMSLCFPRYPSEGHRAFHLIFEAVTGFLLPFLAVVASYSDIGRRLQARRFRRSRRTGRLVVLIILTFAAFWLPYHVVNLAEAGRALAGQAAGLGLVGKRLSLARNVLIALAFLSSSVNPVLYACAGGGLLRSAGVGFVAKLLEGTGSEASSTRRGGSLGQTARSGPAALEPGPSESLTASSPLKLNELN", "assay": "NVS_GPCR_hLTB4_BLT1: NovaScreen (NVS) G Protein-Coupled Receptor Assay for human Leukotriene B4 Receptor 1 (LTB4-BLT1) (AID 2283271)", "in_short": "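Cell-free human neutrophil receptor preparation, 1 h exposure, radioligand binding read by filter scintillation counting. Single 25 uM duplicate screen, then concentration series topping at 50 uM; binding loss scored against DMSO baseline.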"}, "[10]": {"target": "Neuropeptide Y receptor type 2 (Homo sapiens) (UniProt P49146)", "sequence (P49146 whole entry, looked up)": "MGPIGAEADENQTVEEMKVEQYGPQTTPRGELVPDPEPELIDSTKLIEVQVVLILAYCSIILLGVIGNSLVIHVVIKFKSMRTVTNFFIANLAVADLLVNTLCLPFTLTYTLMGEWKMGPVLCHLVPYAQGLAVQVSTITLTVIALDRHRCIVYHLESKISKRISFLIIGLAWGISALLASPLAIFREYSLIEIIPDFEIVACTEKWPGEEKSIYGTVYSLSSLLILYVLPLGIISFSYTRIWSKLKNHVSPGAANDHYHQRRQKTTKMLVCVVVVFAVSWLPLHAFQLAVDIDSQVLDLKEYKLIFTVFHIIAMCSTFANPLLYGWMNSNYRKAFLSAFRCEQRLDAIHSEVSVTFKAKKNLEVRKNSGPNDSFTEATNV", "assay": "NVS_GPCR_hNPY2: NovaScreen (NVS) G Protein-Coupled Receptor Assay for human Neuropeptide Receptor Y2 (NPY2) (AID 2283277)", "in_short": "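Chemicals were first tested in duplicate at 25 uM, then actives in singleton concentration series to 50 uM. Tracer binding to SK-N-MC-derived protein measured cell-free after 1 h via filter scintillation; signal loss relative to DMSO.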"}},
  "note": "Results filed as inconclusive are left out. Active and inactive are the calls of the source. Rule for the calls: active = hit-call score of the fitted dose curve at least 0.9, where 1 is the maximum; inconclusive = response in the unintended direction; inactive = score below 0.9.",
  "data": [
    {"smiles": "CCC(=O)C(CC(C)N(C)C)(c1ccccc1)c1ccccc1", "note": "(stereo unspecified)", "values": [
      {"measurement": "AC50", "setting": "[1]", "value": "6920 nM (active)"},
      {"measurement": "AC50", "setting": "[2]", "value": "10700 nM (active)"},
      {"measurement": "AC50", "setting": "[3]", "value": "9960 nM (active)"},
      {"measurement": "AC50", "setting": "[4]", "value": "8300 nM (active)"},
      {"measurement": "AC50", "setting": "[5]", "value": "4570 nM (active)"}
    ]},
    {"smiles": "CC(C)(C)CC(C)(C)c1ccc(O)cc1", "values": [
      {"measurement": "outcome", "setting": "[1]", "value": "inactive"},
      {"measurement": "outcome", "setting": "[3]", "value": "inactive"},
      {"measurement": "AC50", "setting": "[6]", "value": "25000 nM (active)"}
    ]},
    {"smiles": "CCN1CCC2(CC1)COc1cc3c(cc12)N(C(=O)c1ccc(-c2ccc(-c4nnc(C)o4)cc2C)cc1)CC3", "values": [
      {"measurement": "AC50", "setting": "[1]", "value": "646 nM (active)"},
      {"measurement": "AC50", "setting": "[2]", "value": "676 nM (active)"},
      {"measurement": "AC50", "setting": "[3]", "value": "1320 nM (active)"},
      {"measurement": "AC50", "setting": "[4]", "value": "1900 nM (active)"},
      {"measurement": "AC50", "setting": "[5]", "value": "2030 nM (active)"}
    ]},
    {"smiles": "Oc1cccc2cccnc12", "values": [
      {"measurement": "outcome", "setting": "[7]", "value": "inactive"},
      {"measurement": "AC50", "setting": "[6]", "value": "4960 nM (active)"},
      {"measurement": "outcome", "setting": "[8]", "value": "inactive"}
    ]},
    {"smiles": "O=C(O)C(F)(F)C(F)(F)C(F)(F)C(F)(F)C(F)(F)C(F)(F)C(F)(F)C(F)(F)C(F)(F)C(F)(F)F", "values": [
      {"measurement": "AC50", "setting": "[9]", "value": "33400 nM (active)"}
    ]},
    {"smiles": "CC(C)(C)c1cc(O)ccc1O", "values": [
      {"measurement": "outcome", "setting": "[9]", "value": "inactive"},
      {"measurement": "AC50", "setting": "[6]", "value": "16300 nM (active)"}
    ]},
    {"smiles": "Nc1ncc([N+](=O)[O-])s1", "values": [
      {"measurement": "outcome", "setting": "[6]", "value": "inactive"}
    ]},
    {"smiles": "O=C(Nc1ccc2[nH]ccc2c1)c1cc2cc(F)ccc2n1Cc1cccc(F)c1", "values": [
      {"measurement": "outcome", "setting": "[5]", "value": "inactive"}
    ]},
    {"smiles": "O=C1C2(Cl)C3(Cl)C4(Cl)C(Cl)(Cl)C5(Cl)C3(Cl)C1(Cl)C5(Cl)C24Cl", "note": "(stereo unspecified)", "values": [
      {"measurement": "outcome", "setting": "[2]", "value": "inactive"},
      {"measurement": "outcome", "setting": "[3]", "value": "inactive"},
      {"measurement": "outcome", "setting": "[4]", "value": "inactive"}
    ]},
    {"smiles": "C=C(C)C(=O)[O][Sn]([CH2]CCC)([CH2]CCC)[CH2]CCC", "values": [
      {"measurement": "AC50", "setting": "[1]", "value": "1900 nM (active)"},
      {"measurement": "AC50", "setting": "[2]", "value": "2670 nM (active)"},
      {"measurement": "AC50", "setting": "[3]", "value": "5320 nM (active)"},
      {"measurement": "AC50", "setting": "[4]", "value": "19100 nM (active)"},
      {"measurement": "AC50", "setting": "[5]", "value": "1230 nM (active)"},
      {"measurement": "AC50", "setting": "[7]", "value": "1140 nM (active)"},
      {"measurement": "AC50", "setting": "[10]", "value": "14800 nM (active)"},
      {"measurement": "AC50", "setting": "[6]", "value": "977 nM (active)"}
    ]},
    {"smiles": "Nc1cccc2ccccc12", "values": [
      {"measurement": "AC50", "setting": "[6]", "value": "4280 nM (active)"}
    ]},
    {"smiles": "COP(=S)(OC)Oc1ccc(Sc2ccc(OP(=S)(OC)OC)cc2)cc1", "values": [
      {"measurement": "outcome", "setting": "[6]", "value": "inactive"}
    ]},
    {"smiles": "CC12CC1(C)C(=O)N(c1cc(Cl)cc(Cl)c1)C2=O", "note": "(stereo unspecified)", "values": [
      {"measurement": "outcome", "setting": "[6]", "value": "inactive"}
    ]},
    {"smiles": "COP(=S)(OC)Oc1ccc(S(=O)(=O)N(C)C)cc1", "values": [
      {"measurement": "outcome", "setting": "[6]", "value": "inactive"}
    ]},
    {"smiles": "CC(=O)[O][Hg][c]1ccccc1", "values": [
      {"measurement": "AC50", "setting": "[1]", "value": "1390 nM (active)"},
      {"measurement": "AC50", "setting": "[9]", "value": "21000 nM (active)"},
      {"measurement": "AC50", "setting": "[2]", "value": "562 nM (active)"},
      {"measurement": "AC50", "setting": "[3]", "value": "909 nM (active)"},
      {"measurement": "AC50", "setting": "[4]", "value": "770 nM (active)"},
      {"measurement": "AC50", "setting": "[5]", "value": "591 nM (active)"},
      {"measurement": "AC50", "setting": "[7]", "value": "510 nM (active)"},
      {"measurement": "AC50", "setting": "[10]", "value": "8480 nM (active)"},
      {"measurement": "AC50", "setting": "[6]", "value": "520 nM (active)"}
    ]},
    {"smiles": "COP(=S)(OC)Oc1cc(Cl)c(Cl)cc1Cl", "values": [
      {"measurement": "outcome", "setting": "[6]", "value": "inactive"}
    ]}
  ]
}
